# Screening results deposited in PubChem BioAssay by several laboratories.
# HSF-1 act: HSF-1 activators, primary screen, NIH3T3-HGL cells, MG132 stress, luminescence, single point | NIH3T3-HGL HSF-1 luciferase reporter, 8 h; 100% = twice DMSO control signal | activation, % at 9 µM | 1.7% of 300,000 active | AID 504408, 2011;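 active means mean replicate activation of at least 50% with a set share of replicates each reaching 50%; inconclusive means only one of those two conditions met; inactive means mean below 50% and too few replicates reaching it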;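 further: 0% = median of the neutral control wells and 100% = twice that signal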
# Wnt bcat act: Wnt/beta-catenin pathway activators, primary screen, cell-based, plate reader, single point. Wnt/beta-catenin reporter cell assay, activator. AID 743398, 2014. 1.2% of 300,000 active. activation, % at 9.35 µM; in the data active means activation above about 30%, passing the limit was not always enough; inconclusive means no clear call, values can overlap the other calls;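 further: 0% = neutral control wells and 100% = positive control wells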
# HSF1 inh: HSF1 inhibitors in luciferase reporter cells, primary screen, cell-based, NIH3T3, luminescence. NIH3T3-HGL HSE-luciferase, MG132-induced, luminescence 8 h; hits give low values. activity change, negative = inhibition, % at 7.5 µM (by protocol). 0.77% of 300,000 active. AID 2098, 2009;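 active means more than half of replicate wells show activity change below -50%, luminescence cut by over half; inconclusive means some wells, but at most half, below -50%; inactive means no replicate well below -50%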;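 further: luciferase reports HSF-1 transcriptional activity via heat shock element; 0% = median of DMSO wells and -100% = zero luminescence signal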
# esBAF inh: Bmi1 luciferase reporter increase in mESCs, primary screen, esBAF inhibitor project, mouse ES cells, Bmi1 luciferase knock-in, single point; 24 h; 100% = twice the neutral-well signal; reporter increase, % at 12.5 µM; 2% of 350,000 active; in the data active means activation above about 40%; inconclusive means no clear call, values can overlap the other calls;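 further: 0% = median of the plate's neutral control wells and 100% = double that signal; a rise in the Bmi1 reporter signal indicates esBAF inhibition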
# MITF TRPM1 HTS: activators of MITF-driven TRPM1 promoter reporter, primary screen, cell-based, SK-MEL-5, luciferase, single point; SK-MEL-5 TRPM1-promoter luciferase, 24 h; % of positive control, neutral wells = 0; activation, % at 12.5 µM; 0.75% of 300,000 active; AID 588334, 2011;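 active means mean activation of at least 80% with every replicate also reaching 80%; inconclusive means mean reaches 80% but some replicate falls short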;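 further: 0% = neutral control wells and 100% = parthenolide positive control wells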
# SMARCA2 activ: SMARCA2 (BRM) function activators, primary screen, cell-based, luminescence, high throughput; activation, % at 9.1 µM; 1% of 370,000 active; MG213 cells, MMTV-luciferase reporter, dexamethasone, overnight; AID 652017, 2013; in the data active means activation above about 7.8%;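 further: 0% = vehicle wells and 100% = reference activator wells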
# * hit, by the source's call; ? = inconclusive; nt = no result shown. Sampled rows, rich in hits. Any-hit rate of the full collection: about 4.3%.
SMILES,HSF-1 act,Wnt bcat act,HSF1 inh,esBAF inh,MITF TRPM1 HTS,SMARCA2 activ
Cc1cccc(NC(=O)CN(C)S(=O)(=O)c2ccc(Cl)cc2)n1,2.3,nt,1.2,nt,5.8,1.4
S=c1nccc(-c2ccc3c(c2)CCO3)[nH]1,-21.4,0.9,0.8,nt,nt,-2.7
Cc1ccc2oc(-c3cccc(NC(=O)c4ccccn4)c3)nc2c1,4.9,37.3*,6.9,39.7,nt,4.6
O=C(/C=C/c1ccc(F)cc1)NC(=S)N1CCN(c2ccccn2)CC1,59.3*,22.9,50.8,nt,nt,3.4
Nc1nn2cc(-c3ccccc3)nc2c2ccccc12,58.0*,19.3,30.4,nt,36.4,2.5
CCOC(=O)Cc1csc(NC(=O)c2c(O)c3ccccc3n(CC(C)C)c2=O)n1,55.9*,-4.9,14.3,4.0,-16.4,-0.2
O=C1/C(=C/c2cccnc2)SC(=S)N1Cc1ccco1,nt,2.0,nt,nt,-9.7,-1.7
CCOC(=O)Cc1nnc2c(Nc3ccccc3F)nc3nonc3n12,-79.0,nt,-73.8*,nt,-3.7,-2.3
O=[N+]([O-])c1nn(-c2ccc3c(c2)OCCO3)n(O)c1=NCc1ccc(F)cc1Cl,11.7,-2.1,16.9,18.9,78.1,4.2
Cc1csc(NC(=O)CSc2ccc(-c3ccccn3)nn2)n1,25.2,-6.5,6.2,12.9,2.2,-1.2
Cn1c(=O)c2c(nc(Sc3ncnn3CC(=O)N3CCOCC3)n2C)n(C)c1=O,-90.6,2.9,-88.5*,-5.4,-0.3,0.0
CCOc1ccc(NC(=O)c2ccccc2-c2ccccc2C(=O)O)cc1,-1.6,12.7,3.7,26.8,84.5*,2.6
C[C@@H]1CN([C@@H](C)CO)C(=O)c2cc(NS(=O)(=O)c3ccc(Cl)cc3)ccc2O[C@@H]1CN(C)S(C)(=O)=O,nt,nt,nt,-0.5,nt,nt
c1cc2cc(-c3c(-c4ccc5c(c4)OCO5)noc3-c3ccsc3)ccc2[nH]1,20.3,32.9*,15.5,54.9*,41.9,3.7
CC(=O)NCCNc1nc2cc(-c3cccc(Cl)c3)sc2c(=O)n1C,nt,-0.4,nt,-3.3,nt,-3.0
CN(C)CCCN1C(=O)c2cccc3cccc(c23)C1=O,2.6,-0.9,12.7,-3.0,nt,6.1
C[C@@H]1CN([C@@H](C)CO)C(=O)c2cc(NC(=O)CCC(F)(F)F)ccc2O[C@@H](C)CCCCO[C@@H]1CN(C)C,nt,nt,nt,-16.0,nt,nt
Cc1nn2cc(-c3ccc(-c4ccccc4)cc3)nc2s1,10.5,?,-6.6,-42.4,32.1,-2.1
O=C(CSCc1c(F)cccc1Cl)Nc1cccnc1,-8.5,0.0,-6.6,nt,5.1,-1.0
C/C(=N\NC(=O)c1ccc(O)cc1)c1cccc(NC(=O)c2ccc(Cl)cc2)c1,21.1,25.9,-4.7,52.5*,nt,-0.6
COC(C(=O)N/N=C(\C)CC(=O)Nc1ccc(Cl)cc1C)c1ccccc1 (stereo not given),121.8*,0.6,78.8,nt,-4.6,1.4
CCCNC(=O)NC(=O)CSc1cccc(C(F)(F)F)c1,77.2*,-2.4,37.3,nt,3.9,-1.2
C[C@H](O)C#Cc1cnc2c(c1)C(=O)N([C@@H](C)CO)C[C@@H](C)[C@H](CN(C)C(=O)Cc1ccccn1)O2,nt,nt,nt,2.0,nt,nt
Cc1ccc2c(C)c(C(=O)N(C)C(C)c3ccncn3)oc2c1C (stereo not given),18.8,4.7,6.3,51.2*,8.4,-1.4
CCCCSc1nc(C(=O)O)cc(=O)[nH]1,-10.9,38.4*,-7.2,-0.8,-8.4,-1.4
SMILES,HSF-1 act,Wnt bcat act,HSF1 inh,esBAF inh,MITF TRPM1 HTS,SMARCA2 activ
COc1ccc(N=C2S/C(=C\c3cc(C)n(C)c3C)C(=O)N2CC(C)C)cc1,13.1,nt,2.9,2.1,-1.0,-0.2
CCOc1ccc(C(=O)Nc2cccc(C)n2)cc1,42.6,-3.1,16.6,-32.0,nt,6.6
c1ccc2c(N3CCCCC3)nc(N3CCCCC3)nc2c1,11.9,nt,-4.5,nt,-9.7,-0.6
Cc1cccc(NC(=O)CCNC(=O)c2ccco2)c1,58.4*,2.8,3.2,nt,0.5,-0.3
CN(C)c1ccc(C=Cc2ccnc3ccccc23)cc1N,nt,38.6*,nt,-10.5,nt,-4.8
COc1ccc(N(C(=O)CNC(=O)c2ccco2)C(C(=O)NC2CCCCC2)c2ccncc2)cc1 (stereo not given),29.5,-1.4,-1.6,-3.9,-9.1,-2.1
CC1CC(=O)Nc2ccc([N+](=O)[O-])cc2N1C (stereo not given),6.8,2.5,-3.5,nt,0.8,-2.0
C[C@H](CO)N1C[C@H](C)[C@@H](CN(C)Cc2ccncc2)Oc2ccc(NC(=O)CCC(F)(F)F)cc2C1=O,nt,nt,nt,0.5,nt,nt
O=c1cc(-c2c(F)c(F)c(F)c(F)c2F)oc2c(F)c(F)c(F)c(F)c12,-94.8,nt,-94.4*,nt,nt,nt
COC(=O)c1ccc(CSc2nnc(-c3c[nH]c4ccccc34)n2C)o1,-0.4,-1.1,1.5,1.2,-0.2,-0.9
CN(C)C=NC(=O)c1cc(C(=O)c2ccccc2Cl)c[nH]1,-14.7,-0.9,-5.1,nt,-9.6,1.9
COc1ccc(CC(=O)Nc2cc(C)on2)cc1,-93.1,4.6,-91.2*,8.1,4.7,-2.8
CN(C)c1ccc(/C=C/c2nc3ccccc3s2)cc1,-82.1,nt,-79.5*,-5.9,-76.6,-7.8
O=C(C[C@H]1CC[C@H]2[C@@H](COC[C@H](O)CN2Cc2cc(F)cc(F)c2)O1)NC1CCC1,nt,nt,nt,-1.5,nt,nt
COc1ccccc1Cn1c(/C=C/c2ccccc2)nc2ccccc21,28.9,38.1*,12.0,nt,38.8,2.8
COc1ccccc1N1CCN(/N=C/c2ccc([N+](=O)[O-])cc2)CC1,-30.2,12.7,-12.2,?,nt,1.3
O=C1CN(C(=O)OCc2ccccc2)c2ccccc2N1,8.2,21.6,22.0,49.5*,57.7,6.2
CC(NC(=O)CCc1nnc(Cc2cccc(C(F)(F)F)c2)o1)C1CC1 (stereo not given),35.2,22.3,5.3,36.7,55.0,3.9
C[C@@H]1CN([C@@H](C)CO)C(=O)c2cc(NC(=O)CCC(F)(F)F)ccc2O[C@@H](C)CCCCO[C@H]1CN(C)C(=O)c1ccccc1,nt,nt,nt,-1.9,nt,nt
O=C(O)c1ccc(COc2ccc(/C=N/NC(=O)c3cccs3)cc2)cc1,13.4,12.8,-5.8,1.2,-1.5,nt
